This note sets out measurements from PubChem BioAssay.

The source made the active and inactive calls.

Assay [1] deals with Human papillomavirus type 1a protein E7 (residues 44-93). In words: small molecules binding HPV E7 44-93 – biochemical, small-molecule microarray, residues 44-93, 635 nm fluorescence, primary screen (AID 1108).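 Further: E7 fragment applied at 1 µg/mL in TBST for 1 h at 4 C; score combines spot fluorescence with its signal to noise ratio.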 The conditions noted are these: fluorescence 635 nm, higher = more signal.
The nature of assay [2]: hepatitis C replication reporter changes, two-sided – Huh7 cells, luciferase reporter, HCV replication inhibitor project, primary screen (AID 1109).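 Further: huh7 hepatoma cells harbouring a luciferase neomycin HCV replicon reporter; luciferase luminescence as measure of HCV replicon replication; test concentration not given here.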 The conditions noted are these: Huh7 HCV replicon luciferase reporter, 48 h; higher = more signal.
Assay [3] concerns the target Left-right determination factor 2 (Homo sapiens) (UniProt O00292). In words: small molecules binding LEFTY2 protein – biochemical, small-molecule microarray, 635 nm fluorescence scan, primary screen (AID 1110). The settings on record: higher = more signal.
For assay [4], the target named is Calmodulin-1 (Homo sapiens) (UniProt P0DP23). The experiment in a line: small molecules binding calmodulin-1 with EGTA – biochemical, small-molecule microarray, Cy5-labelled CALM1, profiling panel (AID 1111).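 Further: labelled calmodulin applied in Tris saline Tween buffer holding calcium plus EGTA and DTT.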 The settings on record: Cy5-CALM1 binding fluorescence, higher = more signal.
The target is the same in assay [5]. In words: small molecules binding Ca-loaded calmodulin-1 – biochemical, small-molecule microarray, Cy5-labelled CALM1, plus calcium, artefact control for SMM control-protein annotation, profiling panel (AID 1112).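 Further: score merges spot fluorescence with signal to noise from triplicate slides.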 The conditions noted are these: Cy5-CALM1 binding fluorescence, higher = more signal.
A short description of assay [6]: probe aWnt5a binding to arrayed compounds – biochemical, biotinylated probe, 635/667 nm fluorescence, primary screen (AID 1113).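 Further: score merges 667 nm fluorescence intensity with signal-to-noise per printed feature.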 The settings on record: small-molecule microarray, higher = more signal.
Assay [7] is described as follows: probe aShh binding to arrayed compounds – biochemical, biotinylated probe, 635/667 nm fluorescence, primary screen (AID 1114).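 Further: probe is biotin-labelled aShh protein from a stem cell growth factor screen; measures binding of labelled protein to compounds printed on the slide; score merges feature fluorescence at 667 nm with signal-to-noise.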 The settings on record: small-molecule microarray, higher = more signal.
The nature of assay [8]: probe aNog binding to arrayed compounds – biochemical, biotinylated probe, 635/667 nm fluorescence, primary screen (AID 1115).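 Further: probe is biotinylated aNog protein used at 0.15 µg/mL for 1 h at 4 C; z-score combines 667 nm fluorescence of each spot with its signal to noise.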 The settings on record: small-molecule microarray, higher = more signal.
For assay [9], the target named is Torsin-1A-interacting protein 1 (Homo sapiens) (UniProt Q5JTV8). In words: compound microarray binding of lysate hLAP1 – cell lysate, small-molecule microarray, COS7 lysate, 635/667 nm fluorescence, primary screen (AID 1116). The conditions noted are these: 635 nm fluorescence, higher = more signal.
Assay [10] concerns the target Alpha-bungarotoxin (Bungarus multicinctus) (UniProt P60615). In words: compounds binding labelled alpha-BTX control protein – biochemical, small-molecule microarray, Alexa647 label, 635/667 nm fluorescence, artefact control for SMM control protein annotation, profiling panel (AID 1117). The conditions noted are these: alpha-BTX-A647 binding fluorescence, higher = more signal.

Assay [11] addresses Albumin (Bos taurus) (UniProt P02769). In words: compounds binding labelled BSA control protein – biochemical, small-molecule microarray, Alexa647 label, 635/667 nm fluorescence, artefact control for SMM control protein annotation, profiling panel (AID 1118).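 Further: score merges 667 nm emission intensity and signal-to-noise per printed compound spot.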 The conditions noted are these: BSA-A647 binding, fluorescence 635 nm, higher = more signal.
Assay [12] is described as follows: probe aXIP binding to arrayed compounds – biochemical, NeuroSMM set, 635/667 nm fluorescence, primary screen (AID 1119).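 Further: probe is the protein aXip251-270 applied at 1 µg/mL to compound-printed slides; binding of probe to printed compounds measured as 667 nm fluorescence plus signal to noise.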 The settings on record: small-molecule microarray, higher = more signal, called active from +8 up or from −8 down.
Assay [13] in a line: probe aNOTCH3 binding on compound microarray – biochemical, small-molecule microarray, 635/667 nm fluorescence, primary screen (AID 1120).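 Further: probe is a biotin-tagged antibody raised against NOTCH3 rather than NOTCH3 protein; score merges spot fluorescence near 667 nm with spot signal to noise.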 The conditions noted are these: higher = more signal.
Assay [14] is described as follows: probe aNOTCH2 binding on compound microarray – biochemical, small-molecule microarray, 635/667 nm fluorescence, primary screen (AID 1121).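 Further: score merges feature fluorescence read at 667 nm with its signal to noise.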 The conditions noted are these: higher = more signal.
The target in assay [15] is Carbonic anhydrase 2 (Homo sapiens) (UniProt P00918). In words: compounds binding carbonic anhydrase 2 – biochemical, small-molecule microarray, Alexa647-labelled CAII, profiling panel (AID 1122). The settings on record: CAII-A647 binding fluorescence, higher = more signal.
Assay [16] in a line: COS7 lysate on small-molecule microarray, probe aHis, 635 nm (AID 1123).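 Further: z-score combines 667nm fluorescence intensity with signal-to-noise per printed compound spot.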 The conditions noted are these: COS7 cell lysate, fluorescence, higher = more signal.
A short description of assay [17]: probe aLAP1 signal on lysate-treated microarray – cell lysate, small-molecule microarray, COS7 lysate, primary screen (AID 1124).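 Further: lysate comes from COS7 cells expressing LAP1 and is applied at 0.3 µg/mL; score merges spot fluorescence near 667 nm with signal-to-noise over triplicate slides.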 The settings on record: probe aLAP1, fluorescence, higher = more signal.
In assay [18] the test system is Sam68 (KHDRBS1). The experiment in a line: compounds binding KHDRBS1 protein – biochemical, small-molecule microarray, 635 nm fluorescence, primary screen (AID 1125).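 Further: score merges 667 nm channel intensity with signal to noise over triplicate slides.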 The settings on record: higher = more signal.
Assay [19] concerns Chordin-like protein 2 (CHRDL2). In words: compounds binding chordin-like 2 – biochemical, small-molecule microarray, 635 nm fluorescence, primary screen (AID 1126).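 Further: printed compound slides probed with Chrdl2 protein at 4 µg/mL for 1 h at 4 C; score merges 667 nm emission intensity with signal to noise over three replicate slides.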 The conditions noted are these: fluorescence 635 nm, higher = more signal.
For assay [20], the target named is Concanavalin-A (Canavalia ensiformis) (UniProt P02866). In words: compounds binding concanavalin A lectin – biochemical, small-molecule microarray, Alexa647 label, 635 nm, artefact control for SMM control protein annotation, primary screen (AID 1127).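 Further: z combines 667 nm emission intensity with signal-to-noise across three replicate slides.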 The settings on record: ConA-A647 binding fluorescence, higher = more signal.
Sequence of Concanavalin-A (Canavalia ensiformis) (P02866 whole entry, looked up): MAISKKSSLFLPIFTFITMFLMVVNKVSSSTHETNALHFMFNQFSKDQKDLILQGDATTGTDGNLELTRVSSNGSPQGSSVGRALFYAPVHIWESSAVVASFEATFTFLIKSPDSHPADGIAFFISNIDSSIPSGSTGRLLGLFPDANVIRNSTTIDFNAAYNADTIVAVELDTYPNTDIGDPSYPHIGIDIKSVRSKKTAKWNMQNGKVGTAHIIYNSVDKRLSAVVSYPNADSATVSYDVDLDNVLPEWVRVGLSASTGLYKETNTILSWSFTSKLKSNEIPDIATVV

Sequence of Albumin (Bos taurus) (P02769 whole entry, looked up): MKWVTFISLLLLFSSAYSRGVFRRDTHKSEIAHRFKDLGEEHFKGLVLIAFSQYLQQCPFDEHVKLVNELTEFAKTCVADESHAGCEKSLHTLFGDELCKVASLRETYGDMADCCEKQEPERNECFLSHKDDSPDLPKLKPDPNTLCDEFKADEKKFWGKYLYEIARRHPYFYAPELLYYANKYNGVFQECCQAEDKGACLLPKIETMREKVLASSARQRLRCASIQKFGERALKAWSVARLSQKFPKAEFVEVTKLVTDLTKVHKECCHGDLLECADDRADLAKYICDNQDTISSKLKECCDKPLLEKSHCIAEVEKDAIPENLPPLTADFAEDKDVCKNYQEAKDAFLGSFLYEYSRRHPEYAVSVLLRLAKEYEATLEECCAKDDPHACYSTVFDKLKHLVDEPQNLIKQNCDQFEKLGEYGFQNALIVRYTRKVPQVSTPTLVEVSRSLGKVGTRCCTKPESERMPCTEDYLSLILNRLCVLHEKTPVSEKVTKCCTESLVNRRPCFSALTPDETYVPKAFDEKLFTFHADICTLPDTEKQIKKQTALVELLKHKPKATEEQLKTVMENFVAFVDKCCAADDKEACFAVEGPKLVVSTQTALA
Sequence of Left-right determination factor 2 (Homo sapiens) (O00292 whole entry, looked up): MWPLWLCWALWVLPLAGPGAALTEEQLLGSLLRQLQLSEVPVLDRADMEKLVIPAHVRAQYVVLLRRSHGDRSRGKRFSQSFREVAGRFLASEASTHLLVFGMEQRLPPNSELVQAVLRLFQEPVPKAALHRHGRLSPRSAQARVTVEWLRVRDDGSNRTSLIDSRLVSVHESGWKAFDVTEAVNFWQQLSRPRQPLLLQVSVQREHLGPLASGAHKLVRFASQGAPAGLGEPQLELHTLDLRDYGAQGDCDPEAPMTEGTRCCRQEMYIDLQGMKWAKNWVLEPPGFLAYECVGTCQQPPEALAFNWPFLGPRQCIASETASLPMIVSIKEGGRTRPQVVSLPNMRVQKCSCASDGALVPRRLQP
Sequence of Torsin-1A-interacting protein 1 (Homo sapiens) (Q5JTV8 whole entry, looked up): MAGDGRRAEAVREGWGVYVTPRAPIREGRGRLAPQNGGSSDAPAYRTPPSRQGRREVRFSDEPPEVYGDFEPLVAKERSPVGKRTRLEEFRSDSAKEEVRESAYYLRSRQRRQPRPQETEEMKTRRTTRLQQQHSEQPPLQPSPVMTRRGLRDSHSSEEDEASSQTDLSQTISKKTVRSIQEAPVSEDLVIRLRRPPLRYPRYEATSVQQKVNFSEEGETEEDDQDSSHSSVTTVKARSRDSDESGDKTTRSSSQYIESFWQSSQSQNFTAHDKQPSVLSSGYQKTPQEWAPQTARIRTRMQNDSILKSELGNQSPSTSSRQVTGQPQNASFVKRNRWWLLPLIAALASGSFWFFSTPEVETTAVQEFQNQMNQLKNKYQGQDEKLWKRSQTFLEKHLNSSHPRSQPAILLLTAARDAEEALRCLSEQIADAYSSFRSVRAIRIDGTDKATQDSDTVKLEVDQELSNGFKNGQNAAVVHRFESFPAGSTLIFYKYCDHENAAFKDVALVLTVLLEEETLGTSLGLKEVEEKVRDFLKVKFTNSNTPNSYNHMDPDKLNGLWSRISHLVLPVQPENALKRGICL
Sequence of Alpha-bungarotoxin (Bungarus multicinctus) (P60615 whole entry, looked up): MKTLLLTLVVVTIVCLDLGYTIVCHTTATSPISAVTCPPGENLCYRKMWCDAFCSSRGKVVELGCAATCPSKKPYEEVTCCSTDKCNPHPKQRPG

In the case of `CCCN1C(=O)[C@@]2(CCS(=O)(=O)c3ccccc3)N=C(c3ccc(OCCCO)cc3)O[C@H]2c2ccccc21`, the composite z-score is 1.45 in [1]; 0.224 in assay [3]; 0.248 in assay [4]; -0.598 in [5]; -0.0721 in assay [6]; -0.0234 in assay [7]. Further, the composite z-score is -0.269 in [8]; 0.307 in assay [9]; 1.01 in assay [10]; -0.676 in [11]; 0.0833 in [13]; -0.0956 in [14]. Further, the composite z-score in [15] was found to be 0.294; in [16] it was 2.41; in [17], 0.163; in assay [18], 1.3; in assay [19], 0.637; in assay [20], 0.892. In assay [2], this molecule came in with a z-score of -2.08. The composite Z-score in assay [12] is -0.113 (inactive).
Regarding `C=CCc1cccc([C@H]2N[C@H](C(=O)O)CC[C@@H]2C)c1`, the composite z-score in [1] was 0.175; in assay [3], 0.956; in assay [4] it was -0.962; in assay [5] it was -1.26; in assay [6] it was -0.232; in [7], -0.271. The composite z-score in assay [8] is -0.539; in [9] it was 0.0883; in [10], -0.142; in assay [11], -0.595; in assay [13] it was -0.122; in assay [14], -0.157. In addition, the composite z-score in assay [15] is 0.0666; in assay [16] it was -0.31; in assay [17], -0.27; in [18] it was 0.538; in [19], 0.843; in assay [20] it was 0.0607. The same molecule gave a z-score in [2] of -0.222. For the same molecule, in assay [12], the composite Z-score was -0.149 (inactive).
As to `N#Cc1ccc(NN2C(C(O)CCc3ccccc3)C=CC3C(=O)N(c4ccccc4)C(=O)C32)cc1` (stereo not given), the composite z-score in [1] was -0.317; in assay [3], -0.111; in [4], 1.59; in assay [5] it was 0.0484; in [6], 0.0785; in [7], 0.108. Moreover, the composite z-score in assay [8] was -0.428; in [9], 2.95; in assay [10], 0.969; in assay [11], 1.06; in assay [13] it was 0.123; in assay [14], 0.0532. For the same molecule, the composite z-score in assay [15] was 0.745; in assay [16], 2.21; in assay [17] it was 0.647; in [18], 0.924; in [19], -0.794; in assay [20], 0.831. Moreover, in [2], the z-score was -0.123. For the same molecule, in assay [12], the composite Z-score was 0.265 (inactive).
Regarding `O=C(NCc1ccccc1)[C@@]1(CCS(=O)(=O)c2ccccc2)COC(c2ccc(OCCCO)cc2)=N1`, the composite z-score is 0.623 in assay [1]; -0.0893 in [3]; 2.16 in [4]; 1.11 in [5]; 0.111 in assay [6]; 0.504 in [7]. For the same molecule, the composite z-score in [8] came out at 1.85; in [9], 1.95; in [10], 3.73; in assay [11], 0.514; in [13] it was 0.291; in assay [14] it was 0.0539. In addition, the composite z-score was 0.808 in assay [15]; 3.01 in assay [16]; 0.72 in [17]; 1.3 in [18]; -0.696 in assay [19]; 1.17 in [20]. This molecule displayed a z-score in assay [2] of -1.71. The composite Z-score in assay [12] is 0.294 (inactive).
`Cc1ccc(S(=O)(=O)N2[C@@H](c3ccccc3)C(C(=O)O)=CC[C@H]2c2ccccc2)cc1`: the composite z-score in assay [1] was 0.433; in assay [3], -0.363; in assay [4], 0.526; in assay [5], 0.355; in assay [6], 0.0317; in assay [7] it was -0.0709. In addition, the composite z-score is 0.109 in [8]; -0.701 in assay [9]; 0.317 in assay [10]; 0.508 in [11]; -0.0647 in assay [13]; -0.0771 in [14]. The composite z-score in assay [15] was 0.837; in [16], 2.33; in assay [17], 0.498; in [18], 0.702; in assay [19], -0.439; in assay [20], 0.0991. This molecule also gave a z-score in assay [2] of 0.498. For the same molecule, in [12], the composite Z-score is 1.47 (inactive).
With `C=C(CCCC)/C(=C/C[C@@H](OC(=O)c1ccncc1)c1ccc(CO)o1)c1cnc2ccccc2c1`, the composite z-score is -0.41 in assay [1]; 1.48 in [3]; 1.38 in assay [4]; -0.0149 in assay [5]; 0.0973 in assay [6]; 0.213 in assay [7]. The composite z-score turned out to be 0.889 in [8]; 2.1 in assay [9]; 2.29 in assay [10]; 0.667 in [11]; 0.382 in [13]; 0.0626 in assay [14]. For the same molecule, the composite z-score in assay [15] was 0.956; in assay [16], 2.33; in assay [17], 0.405; in [18], 1.31; in assay [19], 1.45; in assay [20], 1.18. In addition, in [2], the z-score is -1.13. Moreover, the composite Z-score in [12] is 1.04 (inactive).
